# Out of some 300,000 compounds screened, about 2,400 (0.8%) were called active. This excerpt belongs to a sample that is enriched for actives. Unmarked numbers belong to inactive results.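 The calls were made as follows: active = Every replicate reaches about 75%, or at least half do and their mean reaches it too (limit read from the data); inconclusive = At least half of replicates reach the limit but their mean does not; inactive = Under half of replicates reach the limit.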
# Assay: inhibitors of cytokine-induced beta cell apoptosis, primary screen, luminescence (AID 435005);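 also: 0% = cytokine-treated negative control wells and 100% = positive control rescue; higher means more ATP so stronger rescue from cytokine killing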
# Settings: INS-1E cytokine-induced death, ATP luminescence, 48 h; stronger effect = higher value; percent of positive-control rescue, neutral wells zero; concentration not given here
row,Compound,protection from apoptosis
1,Nc1nc2n(n1)C(c1ccco1)CC(c1ccc(Cl)c(Cl)c1)N2 (configuration not stated),0.887%
2,CC(Sc1nnc(C2CC2)n1C1CC1)C(=O)Nc1ccc(C(N)=O)cc1 (configuration not stated),-0.98%
3,N#Cc1ccc(Oc2cc(C(F)(F)F)nc(-c3ccccn3)n2)cc1,-3.82%
4,Cc1cc(C(=O)NC2CCCc3c2cnn3-c2cccc(C)c2C)c(C)o1 (configuration not stated),41.6%
5,O=C(NNS(=O)(=O)c1c(F)cc(F)c(Cl)c1F)C12CC3CC(CC(C3)C1)C2,-12%
6,COc1ccccc1N(CC(=O)Nc1ccc(C)cc1Cl)S(=O)(=O)c1cccs1,-11%
7,O=[N+]([O-])/C=C/c1ccc2c(ccn2Cc2ccccc2)c1,102% (active)
8,O=C(Nc1nc2ccc([N+](=O)[O-])cc2s1)c1ccc(S(=O)(=O)N2CCCc3ccccc32)cc1,113% (active)
9,CC(=O)c1c(C)oc2ccc(NS(=O)(=O)c3ccccc3)cc12,-0.111%
10,COc1cccc(OCc2cc(C(=O)N3CCN(C(=O)c4ccco4)CC3)no2)c1,-1.9%
11,O=C(CSc1nc2ccccc2c(=O)n1Cc1ccc(F)cc1)NCC1CCCO1 (configuration not stated),-5.32%
12,O=C(/C=C/c1ccc([N+](=O)[O-])o1)NNC(=O)c1ccc(F)cc1,93.8% (active)
13,CCOC(=O)c1c(-c2ccc(C)cc2)csc1/N=C(\C)C1=C(O)c2ccccc2C1=O,-5.12%
14,CN(C)c1nc(Nc2ccc(Cl)c(Cl)c2)nc(N(C)C)n1,2.44%
15,CCCc1ccc(-c2csc(NC(=O)Cc3cccs3)n2)cc1,6.06%
16,CCN(C[C@H]1N[C@@](CC)(C(=O)OC)[C@H]2C(=O)N(Cc3ccccc3)C(=O)[C@@H]12)S(=O)(=O)c1ccc(C(F)(F)F)cc1,13.9%
17,C=CC(COCc1ccccc1)N(CC(=O)OC)S(=O)(=O)c1cc(Br)ccc1OC (configuration not stated),1.07%
18,C=C(C)C(=O)O[C@H]1C/C(C)=C\C(=O)/C=C(\C)[C@H](O)[C@@H]2OC(=O)C(=C)[C@@H]21,96.8% (active)
19,CC(=O)N1c2ccc(S(=O)(=O)N3CCCC(C(=O)Nc4cccc(Cl)c4)C3)cc2CC1C (configuration not stated),6.26%
20,Cc1ccc(-c2nn(-c3ccccc3)cc2C(=O)Nc2cccc(S(=O)(=O)N3CCOCC3)c2)cc1,1.74%
21,C=CCC[C@H](Cc1ccc(F)cc1)C(=O)OC[C@@H](Cc1c[nH]c2ccccc12)NC(=O)[C@H](CC=C)CC(=O)N[C@H](CO)Cc1ccccc1,-1.63%

row,Compound,protection from apoptosis
1,COc1ccc(/C=N/Nc2cc(N3CCOCC3)nc(C)n2)c(OC)c1,-0.288%
2,O=C(CC(O)(C(F)(F)F)C(F)(F)F)Nc1ccc(Cl)c(Cl)c1,105% (active)
3,Fc1ccccc1COc1cccc2cccnc12,-7.41%
4,CN(C)S(=O)(=O)c1cccc(NC(=O)COc2ccc3ccccc3c2)c1,-1.11%
5,Cc1nn(-c2ccccc2)c(C)c1NC(=O)COc1ccc(Cl)cc1Cl,0.164%
6,Oc1cccc(/C=N/Nc2ccc(Cl)nn2)c1O,107% (active)
7,c1ccc(CN2CCC(N=C3NN=C(c4ccc5c(c4)OCCO5)CS3)CC2)cc1,-0.528%
8,CC(OC(=O)c1cc2ccccc2[nH]1)C(=O)N(C)c1ccccc1 (configuration not stated),-1.05%
9,CCCCCCCCCCOC(=O)Cn1c(COc2ccc(C)cc2)[n+](C)c2ccccc21,112% (active)
10,COc1cccc(/C=N/NC(=O)c2[nH]nc3c2CCc2ccccc2-3)c1O,82.2% (active)
11,CCN1/C(=C\c2ccc3ccccc3[n+]2CC)Sc2cc(C)ccc21,106% (active)
12,COc1ccc(-c2nn(-c3ccccc3)cc2/C=N/Nc2ccccn2)cc1OC,59.9%
13,COc1ccccc1OCCNC(=O)C(CCSC)NC(=O)COc1ccccc1 (configuration not stated),-1.66%
14,CC(=O)Nc1ccc(Nc2c3ccccc3nc3ccccc23)cc1,88.6% (active)
15,COc1ccc(Cc2nc(-c3ccccn3)no2)cc1OC,4.66%
16,Cc1ccc(N2C(=O)N3[C@@H]4c5ccccc5OC[C@@H]4[C@@H](c4ccccc4)[C@@]3(C)C2=O)cc1,-1.96%
17,Cc1cc(=O)[nH]c(SCC(=O)N2c3ccccc3CC2C)n1 (configuration not stated),-8.13%
18,Oc1ccc(Br)cc1/C=N/Nc1ccccn1,133% (active)
19,Cc1cc(-c2n[nH]c(=S)n2/N=C/C(Br)=C/c2ccccc2)n[nH]1,84.8% (active)
20,COC(=O)[C@]1(CC(C)C)N[C@H](c2ccc(SC3CCCCC3)cc2)[C@@H]2C(=O)N(C)C(=O)[C@@H]21,2.66%
21,COc1cc(/C=N/Nc2nc3ccccc3s2)ccc1O,-9.44%

row,Compound,protection from apoptosis
1,CCOC(=O)c1ccccc1C(=O)N1CCOCCOCCOCC1,0.0542%
2,O=C(NCCc1ccc(C(F)(F)F)cc1)c1ccc2c(c1)OCO2,5.32%
3,Cc1ccc(S(=O)(=O)N2[C@@H](c3ccc(Br)cc3)C(C(=O)O)=C[C@H]2CC2CCCC2)cc1,-9.97%
4,FC(F)(F)c1nc2ccccc2nc1N/N=C/c1ccc(Cl)cc1,7.12%
5,CCOC(=O)N1CCN(C(c2cccnc2)c2ccc3cccnc3c2O)CC1 (configuration not stated),35.8%
6,O=C(Nc1ccon1)c1nc[nH]c1C(=O)NCc1ccccc1,2.59%
7,COC(=O)[C@]1(Cc2ccccc2)N[C@H](CN(C)S(=O)(=O)c2ccc(OC(F)(F)F)cc2)[C@@H]2C(=O)N(Cc3ccccc3)C(=O)[C@@H]21,10.5%
8,Cc1ccc(S(=O)(=O)NC(=O)Nc2nc(-c3ccc(F)c(F)c3)cs2)cc1,-25.4%
9,COc1ccc(S(=O)(=O)Nc2cccc3c2O[C@H](CN(C)S(=O)(=O)c2ccc(OC)cc2)[C@@H](C)CN([C@H](C)CO)C3=O)cc1,-7.76%
10,CCOC(=O)C1=C(CN2CCCCCC2)NC(=O)NC1c1cccc([N+](=O)[O-])c1 (configuration not stated),-5.34%
11,CC1CCCC(C)N1C(=O)COC(=O)COc1ccccc1C#N (configuration not stated),-0.693%
12,CN(C)CCCN(C(=O)c1ccc(S(=O)(=O)N2CCCc3ccccc32)cc1)c1nc2ccc(F)cc2s1,-11.6%
13,CC(C#N)OC(=O)c1cccnc1SCC(=O)Nc1ccc2c(c1)OCO2 (configuration not stated),3.24%
14,CC(=O)Nc1ccc(S(=O)(=O)NCC(=O)OCC(=O)c2ccc[nH]2)cc1,0.385%
15,C=CCC[C@@H](Cc1ccc(F)cc1)C(=O)OC[C@@H](C)NC(=O)[C@H](CC=C)CC(=O)N(CCO)Cc1ccccc1,-3.2%
16,CC(C)CC1NC(=O)c2cc(Cl)ccc2-n2c1nc1ccccc1c2=O (configuration not stated),-3.6%
17,C[C@@H]1CN([C@@H](C)CO)C(=O)c2cccc(NS(=O)(=O)c3ccc(F)cc3)c2O[C@H]1CN(C)C(=O)NC1CCCCC1,-0.297%
18,COc1cccc(/C=N/Nc2cc(C)nc(-c3ccccc3O)n2)c1O,83.1% (active)
19,Oc1ccccc1/C=N/n1c(-c2cccs2)n[nH]c1=S,-8.28%
20,CN(C)C(CNC(=O)c1ccc(OCc2cn3ccccc3n2)cc1)c1ccco1 (configuration not stated),0.439%
21,CC(C)(C)NS(=O)(=O)NC(=O)C1=C(N2CCCC2)COC1=O,-7.92%

row,Compound,protection from apoptosis
1,CN(CCc1ccccn1)C(=O)c1ccc(OC2CCN(Cc3ccccn3)CC2)cc1,0.235%
2,Cc1ccc(C(=O)Nc2ccccc2-c2ccccc2)cc1S(=O)(=O)Nc1ccccc1,12.9%
3,Cc1ccc(S(=O)(=O)N2CCN(C(=O)CN3C(=O)NC(C)(c4ccc(Cl)cc4)C3=O)CC2)c(C)c1 (configuration not stated),0.524%
4,CN(CC(=O)NCC(c1ccccc1)N1CCCC1)S(=O)(=O)c1ccc(Cl)cc1 (configuration not stated),-2.83%
5,COC(=O)c1ccc(/C=C/c2c(-c3ccc(OC)cc3)sc3ccccc23)cc1,5.7%
6,Cc1ccc(NC(=O)Cn2cnc3c(OCc4ccccc4)ncnc32)cc1C,-4.68%
7,CCC(CO)Oc1cc(NC(=O)c2cccc(F)c2)c2ncn(C(C)C)c2c1 (configuration not stated),-0.224%
8,CCOc1ccc(S(=O)(=O)N2CCCCC2)cc1NC(=O)CN1CCCC1c1cccs1 (configuration not stated),108% (active)
9,COc1ccc2nc3n(c(=O)c2c1)-c1ccc(Cl)cc1C(=O)NC3Cc1ccccc1 (configuration not stated),5.15%
10,COc1ccc(CCNc2cc(N3CCN(C(=O)c4ccccc4OC)CC3)ccc2[N+](=O)[O-])cc1OC,85.3% (active)
11,COc1ccc(C)cc1NC(=O)CSc1cccc[n+]1[O-],-1.83%
12,COc1ccccc1-c1nnc2n1N=C(c1ccc(OC(F)F)c(OCC3CC3)c1)CS2,14.1%
13,C=CC[C@H](CC(=O)OC(C)(C)C)C(=O)OC[C@H]1CCCN1C(=O)[C@H](CC=C)CC(=O)N(CCO)Cc1ccccc1,5.16%
14,Nc1nonc1-n1nnc(C(=O)N/N=C\c2ccncc2)c1CN1CCCCC1,-8.98%
15,Cc1c(CC(=O)NCCCCCC(=O)O)c(=O)oc2cc3occ(-c4ccccc4)c3cc12,-7.43%
16,CN(Cc1ccc(F)cc1)C(=O)CN1C(=O)c2ccccc2S1(=O)=O,-4.27%
17,CCOC(=O)c1ccc(NC(=O)c2cccnc2)cc1,112% (active)
18,CSc1nc(-c2ccccc2)nc(C(Cl)Cl)n1,105% (active)
19,CN(CC(=O)Nc1ccc(OC(F)F)cc1)S(=O)(=O)/C=C/c1ccccc1,-0.758%

# Source: PubChem BioAssay AID435005 (Broad Institute, 2010)
